Test results published in PubChem BioAssay AID1159580 (chemical genetic matrix, 2015).
Several values for one entry are separate records, joined by “and”; a condition that tells them apart may be missing. Identical values can stand only once. About 2,000 (36%) of roughly 5,500 compounds were called active. Not shown: some 18% with an inconclusive outcome. Rule as the data show it: active = normalized growth mostly below about 0.91 (no sharp cut-off); inconclusive = no clear call, values can overlap the other calls; inactive = mostly above about 0.92. The list shows a part of the results.

Assay: chemical genetic growth profiling, strain panel (AID 1159580);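 also: tested at 20 µM; growth read once vehicle control cultures reached saturation at 30 °C; 1 = growth at the plate median or of vehicle wells; lower values mean less growth of the strain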
Conditions: S. cerevisiae deletion strains, growth OD
[1] = locus YBR229C, strain ROT2, stronger effect = lower value
[2] = locus YCL061C, strain MRC1, stronger effect = lower value
[3] = locus YDL101C, strain DUN1, stronger effect = lower value
[4] = locus YDL134C, strain PPH21, stronger effect = lower value
[5] = locus YEL061C, strain CIN8, stronger effect = lower value
[6] = locus YHR030C, strain SLT2, stronger effect = lower value
[7] = locus YJR043C, strain POL32, stronger effect = lower value
[8] = locus YKL190W, strain CNB1, stronger effect = lower value
[9] = locus YLR039C, strain RIC1, stronger effect = lower value
[10] = locus YMR263W, strain SAP30, stronger effect = lower value
[11] = locus YMR307W, strain GAS1, stronger effect = lower value
[12] = locus YNL153C, strain GIM3, stronger effect = lower value
[13] = locus YPL055C, strain LGE1, stronger effect = lower value

Measured: normalized growth

C[C@H]1C(=O)CCC2[C@]3(C)CC[C@@]4(C)C5CC(C)(C)CC[C@]5(C)CC[C@]4(C)C3CC[C@@]21C (stereo partly specified)
active: locus YBR021W, strain FUR4, stronger effect = lower value 0.713 | locus YDL192W, strain arf1, stronger effect = lower value 0.901 | locus YKR001C, strain vps1, stronger effect = lower value 0.876 | locus YNR052C, strain pop2, stronger effect = lower value 0.851
inactive: locus YAL021C, strain ccr4, stronger effect = lower value 0.979 | locus YAL026C, strain drs2, stronger effect = lower value 1.02 | locus YAL030W, strain snc1, stronger effect = lower value 1 | locus YBL061C, strain skt5, stronger effect = lower value 1 | locus YBR009C, strain hhf1, stronger effect = lower value 1.02 | locus YBR023C, strain chs3, stronger effect = lower value 1 | locus YBR171W, strain sec66, stronger effect = lower value 1 | [1] 1.02 | locus YBR231C, strain swc5, stronger effect = lower value 0.997 | locus YBR279W, strain paf1, stronger effect = lower value 1.01 | locus YCL011C, strain gbp2, stronger effect = lower value 1.01 | locus YCL016C, strain dcc1, stronger effect = lower value 1 | locus YCL029C, strain bik1, stronger effect = lower value 0.968 | [2] 1.01 | locus YCL069W, strain vba3, stronger effect = lower value 1.01 | locus YCR088W, strain abp1, stronger effect = lower value 1.01 | locus YDL005C, strain med2, stronger effect = lower value 0.995 | locus YDL035C, strain GPR1, stronger effect = lower value 0.983 | locus YDL040C, strain nat1, stronger effect = lower value 1.01 | locus YDL074C, strain BRE1, stronger effect = lower value 0.955 | [3] 1.02 | [4] 0.97 | locus YDL185W, strain tfp1, stronger effect = lower value 1.02 | locus YDR001C, strain nth1, stronger effect = lower value 1 | locus YDR069C, strain doa4, stronger effect = lower value 0.992 | locus YDR101C, strain arx1, stronger effect = lower value 0.981 | locus YDR137W, strain rgp1, stronger effect = lower value 0.987 | locus YDR159W, strain sac3, stronger effect = lower value 0.981 | locus YDR162C, strain NBP2, stronger effect = lower value 0.857 | locus YDR195W, strain ref2 0.966 | locus YDR297W, strain sur2, stronger effect = lower value 0.996 | locus YDR318W, strain mcm21, stronger effect = lower value 0.991 | locus YDR334W, strain swr1, stronger effect = lower value 1 | locus YDR335W, strain msn5, stronger effect = lower value 1.02 | locus YDR388W, stronger effect = lower value 1 | locus YDR392W, strain spt3, stronger effect = lower value 0.934 | locus YDR502C, strain sam2, stronger effect = lower value 0.97 | locus YEL003W, strain gim4, stronger effect = lower value 1.01 | locus YEL037C, strain rad23, stronger effect = lower value 0.999 | locus YEL061C, strain CIN8 (second series), stronger effect = lower value 1.01 | [5] 1.02 | locus YER015W, strain faa2, stronger effect = lower value 1.01 | locus YER016W, strain bim1, stronger effect = lower value 0.994 | locus YER110C, stronger effect = lower value 1.01 | locus YER111C, strain swi4, stronger effect = lower value 0.998 | locus YER155C, strain BEM2 (second series), stronger effect = lower value 0.995 | locus YER155C, strain BEM2, stronger effect = lower value 1.03 | locus YER167W, strain BCK2, stronger effect = lower value 0.98 | locus YFR010W, strain ubp6, stronger effect = lower value 1.01 | locus YGL078C, strain dbp3, stronger effect = lower value 1.04 | locus YGL086W, strain mad1, stronger effect = lower value 0.974 | locus YGL167C, strain pmr1, stronger effect = lower value 1 | locus YGL173C, strain kem1, stronger effect = lower value 1.01 | locus YGL227W, strain vid30, stronger effect = lower value 1 | locus YGL240W, strain doc1, stronger effect = lower value 0.978 | locus YGL248W, strain PDE1, stronger effect = lower value 0.978 | locus YGL253W, strain hxk2, stronger effect = lower value 1.03 | locus YGR135W, strain pre9, stronger effect = lower value 1.01 | locus YGR252W, strain gcn5, stronger effect = lower value 0.902 | locus YHR013C, strain ard1, stronger effect = lower value 1.01 | locus YHR027C, strain rpn1, stronger effect = lower value 1.01 | [6] 1.04 | locus YHR079C, strain IRE1 (second series), stronger effect = lower value 1.02 | locus YHR079C, strain IRE1, stronger effect = lower value 1.04 | locus YHR094C, strain hxt1, stronger effect = lower value 1.01 | locus YHR129C, strain ARP1, stronger effect = lower value 1 | locus YHR142W, strain chs7, stronger effect = lower value 1.03 | locus YHR200W, strain rpn10, stronger effect = lower value 0.951 | locus YIL066C, strain RNR3, stronger effect = lower value 0.969 | locus YIL073C, strain SPO22, stronger effect = lower value 1.02 | locus YIL125W, strain kgd1, stronger effect = lower value 1 | locus YIR030C, strain dcg1, stronger effect = lower value 1.02 | locus YJL092W, strain hpr5, stronger effect = lower value 1.01 | locus YJL095W, strain BCK1 (second series), stronger effect = lower value 0.999 | locus YJL095W, strain BCK1, stronger effect = lower value 0.936 and 1.01 | locus YJL115W, strain asf1, stronger effect = lower value 1 | locus YJL129C, strain trk1, stronger effect = lower value 1.01 | locus YJL134W, strain LCB3, stronger effect = lower value 1.03 | locus YJL154C, strain vps35, stronger effect = lower value 1 | locus YJL164C, strain tpk1, stronger effect = lower value 1.01 | locus YJL166W, strain qcr8, stronger effect = lower value 1 | locus YJL168C, strain set2, stronger effect = lower value 1.02 | locus YJL187C, strain SWE1 (second series), stronger effect = lower value 0.995 | locus YJL187C, strain SWE1, stronger effect = lower value 1 | [7] 0.949 | locus YJR066W, strain TOR1, stronger effect = lower value 0.984 | locus YKL009W, strain mrt4, stronger effect = lower value 1.03 | locus YKL068W, stronger effect = lower value 1.02 | locus YKL085W, strain MDH1 (second series), stronger effect = lower value 1.01 | locus YKL085W, strain MDH1, stronger effect = lower value 1.01 | locus YKL160W, strain elf1, stronger effect = lower value 1.01 | [8] 1.02 | locus YKR026C, strain gcn3, stronger effect = lower value 0.999 | locus YKR091W, strain srl3, stronger effect = lower value 1.01 | locus YLL001W, strain dnm1, stronger effect = lower value 1 | locus YLL026W, stronger effect = lower value 1 | locus YLL041C, strain sdh2, stronger effect = lower value 1.01 | locus YLR027C, strain aat2, stronger effect = lower value 1 | [9] 0.738 | locus YLR058C, strain SHM2, stronger effect = lower value 0.994 | locus YLR102C, strain apc9, stronger effect = lower value 1.02 | locus YLR113W, strain HOG1, stronger effect = lower value 0.965 | locus YLR221C, strain rsa3, stronger effect = lower value 0.995 | locus YLR258W, strain gsy2, stronger effect = lower value 1 | locus YLR262C, strain YPT6 (second series), stronger effect = lower value 1.01 | locus YLR268W, strain sec22, stronger effect = lower value 0.985 | locus YLR320W, strain mms22, stronger effect = lower value 1.01 | locus YLR342W, strain FKS1 (second series), stronger effect = lower value 0.992 | locus YLR342W, strain FKS1, stronger effect = lower value 1 | locus YLR357W, strain rsc2, stronger effect = lower value 0.977 | locus YLR370C, strain arc18, stronger effect = lower value 1.02 | locus YLR371W, strain rom2, stronger effect = lower value 1 | locus YLR384C, strain iki3, stronger effect = lower value 0.978 | locus YLR418C, strain cdc73, stronger effect = lower value 0.876 | locus YML016C, strain PPZ1, stronger effect = lower value 1.01 | locus YML032C, strain rad52, stronger effect = lower value 0.953 | locus YML120C, strain ndi1, stronger effect = lower value 0.998 | locus YML124C, strain tub3, stronger effect = lower value 1.02 | locus YMR058W, strain fet3, stronger effect = lower value 1.02 | locus YMR078C, strain ctf18, stronger effect = lower value 1.01 | locus YMR125W, strain sto1, stronger effect = lower value 0.995 | locus YMR129W, stronger effect = lower value 0.996 | locus YMR205C, strain PFK2, stronger effect = lower value 1.02 | locus YMR223W, strain ubp8, stronger effect = lower value 0.994 | locus YMR231W, strain pep5, stronger effect = lower value 0.996 | [10] 1.02 | [11] 1.04 | locus YNL067W, strain RPL9B, stronger effect = lower value 1.02 | locus YNL071W, strain lat1, stronger effect = lower value 1.01 | [12] 1.01 | locus YNL183C, strain NPR1, stronger effect = lower value 0.981 | locus YNL209W, strain ssb2, stronger effect = lower value 1.02 | locus YNL233W, strain BNI4, stronger effect = lower value 1.01 | locus YNL248C, strain rpa49, stronger effect = lower value 0.919 | locus YNL250W, strain rad50, stronger effect = lower value 1.03 | locus YNL271C, strain bni1, stronger effect = lower value 1.01 | locus YNL298W, strain CLA4, stronger effect = lower value 0.993 | locus YNL307C, strain MCK1, stronger effect = lower value 0.984 | locus YNL322C, strain KRE1 (second series), stronger effect = lower value 0.985 | locus YNR049C, strain mso1, stronger effect = lower value 0.994 | locus YOL006C, strain TOP1, stronger effect = lower value 0.757 | locus YOL012C, strain htz1 1.29 | locus YOL147C, strain pex11, stronger effect = lower value 0.987 | locus YOR001W, strain rrp6, stronger effect = lower value 0.98 | locus YOR061W, strain CKA2, stronger effect = lower value 0.985 | locus YOR069W, strain VPS5, stronger effect = lower value 1.01 | locus YOR070C, strain gyp1, stronger effect = lower value 0.996 | locus YOR080W, strain dia2, stronger effect = lower value 1 | locus YOR083W, strain WHI5, stronger effect = lower value 1.01 | locus YOR106W, strain vam3, stronger effect = lower value 1.02 | locus YOR136W, strain idh2, stronger effect = lower value 0.994 | locus YOR144C, strain elg1, stronger effect = lower value 1 | locus YOR184W, strain ser1, stronger effect = lower value 0.967 | locus YOR231W, strain MKK1, stronger effect = lower value 0.985 | locus YOR265W, strain rbl2, stronger effect = lower value 0.993 | locus YOR270C, strain vph1, stronger effect = lower value 1.05 | locus YOR290C, strain snf2, stronger effect = lower value 0.991 | locus YOR316C, strain cot1, stronger effect = lower value 1.01 | locus YPL051W, strain arl3, stronger effect = lower value 0.999 | [13] 0.938 | locus YPL078C, strain atp4, stronger effect = lower value 1.03 | locus YPL106C, strain sse1, stronger effect = lower value 0.989 | locus YPL240C, strain hsp82, stronger effect = lower value 0.997 | locus YPL256C, strain CLN2, stronger effect = lower value 1.05 | locus YPR119W, strain clb2, stronger effect = lower value 1.02 | locus YPR141C, strain kar3, stronger effect = lower value 1.02 | locus YPR163C, strain tif3, stronger effect = lower value 0.993 | locus YPR167C, strain met16, stronger effect = lower value 1.01 | strain wtn01, stronger effect = lower value 0.948

Cc1cc2c(cc1C)CSC(C)(c1ccc(F)cc1)SC2
inactive: locus YAL013W, strain DEP1, stronger effect = lower value 0.994 | [1] 0.994 | [2] 0.993 | [3] 0.968 | [4] 0.997 | locus YDR150W, strain NUM1, stronger effect = lower value 0.903 | [5] 1.02 | locus YGR078C, strain PAC10, stronger effect = lower value 0.979 | [6] 0.952 | locus YHR087W, strain rtc3, stronger effect = lower value 1.01 | [7] 0.982 | locus YJR075W, strain HOC1, stronger effect = lower value 0.978 | [8] 0.992 | [9] 0.953 | locus YLR058C, strain SHM2 (second series), stronger effect = lower value 1 | locus YLR085C, strain ARP6, stronger effect = lower value 1.03 | locus YLR262C, strain YPT6, stronger effect = lower value 0.961 | locus YML094W, strain GIM5, stronger effect = lower value 1.01 | locus YMR219W, strain ESC1, stronger effect = lower value 1.01 | [10] 0.947 | [11] 0.737 | [12] 0.986 | locus YNL298W, strain CLA4 (second series), stronger effect = lower value 0.975 | locus YNL322C, strain KRE1, stronger effect = lower value 1 | locus YNR030W, strain Alg12, stronger effect = lower value 0.978 | [13] 1 | locus YPL241C, strain CIN2, stronger effect = lower value 1.01 | locus YPR135W, strain CTF4, stronger effect = lower value 0.946
